From PubChem BioAssay (EPA / NIEHS)
Calls of active or inactive are those of the source. The calls were made as follows: active = hit-call score of the fitted dose curve at least 0.9, where 1 is the maximum; inactive = score below 0.9.

These compounds were tested against Hypoxia-inducible factor 1-alpha (Homo sapiens) (UniProt Q16665) (assay: ATG_HIF1a_CIS: Attagene CIS-FACTORIAL HepG2 Assay for human Hypoxia Inducible Factor 1 (HIF1A) (AID 2282951)). Conditions: HepG2 Attagene cis-factorial HIF1a reporter transcription; actives raise or lower the signal.
Chain of Hypoxia-inducible factor 1-alpha (Homo sapiens) (Q16665 whole entry, looked up): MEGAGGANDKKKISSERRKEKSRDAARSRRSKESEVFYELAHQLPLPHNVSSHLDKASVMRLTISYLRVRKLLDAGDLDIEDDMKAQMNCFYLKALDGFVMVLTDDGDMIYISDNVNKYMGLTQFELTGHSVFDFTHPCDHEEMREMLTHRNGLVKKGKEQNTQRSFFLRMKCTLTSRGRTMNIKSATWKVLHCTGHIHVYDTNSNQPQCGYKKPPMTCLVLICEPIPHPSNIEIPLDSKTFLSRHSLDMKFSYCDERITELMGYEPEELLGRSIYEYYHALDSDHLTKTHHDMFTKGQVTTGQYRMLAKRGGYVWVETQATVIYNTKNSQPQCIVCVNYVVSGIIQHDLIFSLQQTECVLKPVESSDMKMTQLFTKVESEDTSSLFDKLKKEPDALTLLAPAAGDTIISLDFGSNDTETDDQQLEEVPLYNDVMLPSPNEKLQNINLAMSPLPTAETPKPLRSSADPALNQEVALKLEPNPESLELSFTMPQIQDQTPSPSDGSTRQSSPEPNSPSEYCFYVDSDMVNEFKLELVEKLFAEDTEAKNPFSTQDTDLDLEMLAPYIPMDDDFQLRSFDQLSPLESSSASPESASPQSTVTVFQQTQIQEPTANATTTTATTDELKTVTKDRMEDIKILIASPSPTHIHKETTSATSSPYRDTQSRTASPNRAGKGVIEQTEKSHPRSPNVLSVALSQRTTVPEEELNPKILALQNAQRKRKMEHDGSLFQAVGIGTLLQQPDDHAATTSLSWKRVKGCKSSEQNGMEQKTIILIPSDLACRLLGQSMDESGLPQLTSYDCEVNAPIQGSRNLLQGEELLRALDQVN
Description: ATG_CIS is a cell-based, multiplexed-readout assay that uses HepG2, a human liver cell line, with measurements taken at 24 hours after chemical dosing in a 24-well plate.ATG_HIF1a_CIS is one of 52 assay component(s) measured or calculated from the ATG_CIS assay. It is designed to make measurements of mRNA induction, a form of inducible reporter, as detected with fluorescence intensity signals by Reverse transcription polymerase chain reaction (RT-PCR) and Capillary electrophoresis technology.Data from the assay component ATG_HIF1a_CIS was analyzed into 1 assay endpoint. This assay endpoint, ATG_HIF1a_CIS, was analyzed with bidirectional fitting relative to DMSO as the negative control and baseline of activity. Using a type of inducible reporter, measures of mRNA for gain or loss-of-signal activity can be used to understand the reporter gene at the transcription factor-level as they relate to the gene HIF1A. Furthermore, this assay endpoint can be referred to as a primary readout, because this assay has produced multiple assay endpoints where this one serves a reporter gene function. To generalize the intended target to other relatable targets, this assay endpoint is annotated to the dna binding intended target family, where the subfamily is basic helix-loop-helix protein.
Human liver HepG2 cells are transiently transfected with multiple reporter transcription units (MRTUs) in 6-well plates using FuGene 6 reagent (Roche; 3 ml FuGene/1 mg DNA). The MRTU constructs are regulated by a cis-regulating element (promoter). […] A major difference between the CIS and TRANS system is that in CIS activities of endogenous TFs are measured, whereas the TRANS assay evaluates changes in activities of exogenous, chimeric NR-Gal4 proteins. […] At the end of 24 hour incubation, total RNA was isolated using TriZol reagent (Invitrogen). The isolated RNA is then reverse-transcribed using oligo(dT) primer and Mo-MLV reverse transcriptase (Invitrogen) with DNAse I (Ambion) treatment for 30 min. The one-tenth of the produced cDNA was amplified by PCR using Taq DNA polymerase (Invitrogen) and two reporter sequence-specific primers. The PCR products were fluorescently labeled by primer extension with 6-arboxyfluorescein (6-FAM) 5'-labeled reporter sequence-specific primer (2 min at 95 C, 20 s at 68 C and 10 min at 72 C) and these products were digested with 5U of HpaI (New England Biolabs) for 2h at 37 C. The fragments were purified using Qiaquick PCR columns (Qiagen), analyzed on an ABI 3130xL genetic analyzer (Applied Biosystems) with peak positions identified by using a set of X-rhodamine (ROX)-labeled MapMarker1000 molecular weight standards (BioVentures). The raw capillary electrophoresis data was processed using Attagraph software (Attagene).

Question: How did the outcome turn out when CC1=CC(O)CC(C)(C)C1 (stereo not given) was run?
Answer: inactive

Question: With NS(=O)(=O)c1cc(C(=O)O)c(NCc2ccco2)cc1Cl as the compound, how does the outcome read?
Answer: inactive

Question: With O=[N+]([O-])c1cc(N(CCO)CCO)ccc1NCCO as the compound, how does the outcome read?
Answer: inactive

Question: Which outcome does the source give for CCCCCCCCCCCCN1CCOCC1 here?
Answer: inactive

Question: Which outcome does the source give for CC(C)(C)c1cc(CCC(=O)OCCSCCOC(=O)CCc2cc(C(C)(C)C)c(O)c(C(C)(C)C)c2)cc(C(C)(C)C)c1O here?
Answer: inactive

Question: With CCCCC(CC)COCCO (stereo not given) as the compound, how does the outcome read?
Answer: inactive

Question: With OC[C@H]1O[C@@H](O[C@H]2[C@H](O)[C@@H](O)[C@H](O)O[C@@H]2CO)[C@H](O)[C@@H](O)[C@H]1O as the compound, how does the outcome read?
Answer: inactive

Question: With N#CCCCC(C#N)CCC#N (stereo not given) as the compound, how does the outcome read?
Answer: inactive

Question: [Cu+] was tested. Which outcome did it give?
Answer: inactive

Question: CCCC1CCC(=O)CC1 was tested. Which outcome did it give?
Answer: inactive

Question: For C=CC(=O)OCCCCCC, which outcome is on record?
Answer: inactive

Question: With CC(=O)Oc1c(C)c(C)c2c(c1C)CC[C@@](C)(CCC[C@H](C)CCC[C@H](C)CCCC(C)C)O2 as the compound, how does the outcome read?
Answer: inactive

Question: For CC1COC(=O)O1 (stereo not given), which outcome is on record?
Answer: inactive

Question: CCCCCCCCCCCCOC(C)=O was tested. Which outcome did it give?
Answer: inactive

Question: With CCC(CC)CO as the compound, how does the outcome read?
Answer: inactive

Question: CC(C)CCOC(=O)CC(C)C was tested. Which outcome did it give?
Answer: inactive

Question: With C=C1CC[C@H]2O[C@]2(C)CC[C@@H]2[C@@H]1CC2(C)C as the compound, how does the outcome read?
Answer: inactive

Question: C=C(C)C(=O)OCCC[Si](OC)(OC)OC was tested. Which outcome did it give?
Answer: inactive

Question: With CCNC(=S)NCC as the compound, how does the outcome read?
Answer: inactive

Question: With CC(C)N(c1ccccc1)C(C)C as the compound, how does the outcome read?
Answer: inactive

Question: With CCCC[N+](C)(CCCC)CCCC as the compound, how does the outcome read?
Answer: inactive

Question: For CC(C)=CCCC(C)=CC(=O)O, which outcome is on record?
Answer: inactive

Question: How did the outcome turn out when O=c1cc[nH]cc1 was run?
Answer: inactive

Question: Which outcome does the source give for [O-]/[N+](=N\O)c1ccccc1 here?
Answer: inactive

Question: With S=c1[nH][nH]c(=S)s1 as the compound, how does the outcome read?
Answer: inactive

Question: With CC(=N[Si](C)(C)C)O[Si](C)(C)C as the compound, how does the outcome read?
Answer: inactive

Question: How did the outcome turn out when O=C(O)c1ccco1 was run?
Answer: inactive

Question: For Nc1ccc(O)c(N)c1, which outcome is on record?
Answer: inactive

Question: For CC(C)COC(=O)c1ccccc1O, which outcome is on record?
Answer: inactive

Question: CC(C)(O)CCc1ccccc1 was tested. Which outcome did it give?
Answer: inactive

Question: For CC(=O)C1=C(C)[C@@H]2C[C@@]3(C1)[C@H](C)CC[C@H]3C2(C)C, which AC50 is on record?
Answer: 131 µM (active)

Question: NCCN1CCNCC1 was tested. Which outcome did it give?
Answer: inactive

Question: With CC(O)CNCC(C)O (stereo not given) as the compound, how does the outcome read?
Answer: inactive

Question: Which outcome does the source give for O=S(=O)(O)c1cc(S(=O)(=O)O)c2c(N=Nc3ccccc3)c(O)ccc2c1 here?
Answer: inactive

Question: With CC(=O)CC(C)(C)C1CCCCC1 as the compound, how does the outcome read?
Answer: inactive

Question: For CCCc1ccc(O)cc1, which outcome is on record?
Answer: inactive

Question: How did the outcome turn out when CC(=O)CCc1ccc(O)cc1 was run?
Answer: inactive

Question: Which outcome does the source give for COc1ccccc1NC(=O)CC(C)=O here?
Answer: inactive

Question: With CC1=C(C=O)C(C)(C)CCC1 as the compound, how does the outcome read?
Answer: inactive

Question: CCCCCCCC(=O)N(C)C was tested. Which outcome did it give?
Answer: inactive
